Pf Dd2 growth = qHTS Primary assay for Inhibitors of Plasmodium falciparum Dd2 growth in vitro; Potency, µM (top dose mostly 28.9 µM), without a hit: top-dose activity, negative = inhibition, usual class: inhibitors; P. falciparum Dd2 growth, SYBR Green, 72 h; 120,000 compounds, 4.3% hits; active = well fitted inhibition curve with a large enough effect;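 note: plate controls were DMSO vehicle for no effect and reference drug for full effect; nearly all actives have a fitted effect of over 65% in size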
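Infected erythrocytes (Dd2, 0.3% parasitemia, 2.5% hematocrit final) are added to compound in RPMI-1640/Albumax II medium, grown 72 h at 37C in low oxygen, then lysed with saponin/Triton-X containing SYBR Green and read by fluorescence.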
Active calls of the source: *; i = inactive; [ ] = another dose, or the depositor's remark. Shown is part of a subset that was picked to be rich in hits. Potency is the fitted concentration of half-maximal effect.

SMILES	Pf Dd2 growth
COCCN1Cc2ccc(Nc3cccnc3)nc2C(C)(C(=O)Nc2cccc(F)c2)C1 (stereo not drawn)	8.91µM*
Fc1ccc(C2Cn3nnc(-c4nc(-c5cccnc5)no4)c3CO2)cc1 (stereo not drawn)	i
Cc1noc(C)c1[S+](=O)([O-])N1CCC2(C1)C(=NC1CCCC1)NC(=O)N2c1cccnc1 (stereo not drawn)	18.1%
COCCNC(=O)[C@H]1C[C@H](Oc2ccccc2)CN1Cc1ccncc1	14.3%
COc1ccc(-n2nc(C)c([C@@H]3C=C[C@@H](NCc4ccccc4)C3)c2C)cc1	2.82µM*
CN(C)Cc1nnc(C2CCN(C(=O)CCNS(C)(=O)=O)CC2)n1C	19.9%
CC(C)CC(=O)N1CCC2(CC1)NCCc1c2[nH]c2ccccc12	-15.0%
COc1cccc(CN2C(=O)OC3(CCN(C(=O)Cc4cccc(F)c4)CC3)C2(C)c2cccnc2)c1 (stereo not drawn)	i
COc1cccc(-c2cccc(CN3CCCC(C)(NC(C)=O)C3)c2)c1 (stereo not drawn)	i
Cc1ccccc1NC(=O)c1c(NC(=O)C(F)(F)F)sc2c1CCCCC2	10µM*
CC(C)CCNC(=O)N1CCC(Oc2ncccc2C(=O)N(C)C)C1 (stereo not drawn)	-6.9%
COc1cccc(CN2Cc3cc(NC(=O)c4cccc(F)c4)ccc3OC(C)C2=O)c1 (stereo not drawn)	i
COCc1cc(Cn2cc(-c3cncnc3)nn2)[nH]n1	-6.3%
CCNC(=O)c1ccc2c(c1)C1(CCN(CC3CC3)C1)CN2Cc1ccccc1 (stereo not drawn)	i
Cc1ncc(CN2CCC(C(=O)Nc3cccc(-c4cc5ccccc5[nH]4)c3)CC2)cn1	8.91µM*
Cc1nn2c(c1-c1ccccc1-c1ccccc1)N(Cc1ccc(OCC(=O)O)cc1)CCC2	i
COc1ccc(CC(=O)NC2CCCc3c2[nH]c2ccccc32)cc1OC (stereo not drawn)	-13.6%
COCCN1C(=O)c2ccccc2C(C(=O)NCCC2=CCCCC2)C12CCCC2 (stereo not drawn)	-14.3%
CCN1CCC2(Cc3ccccc3CN(C(=O)Cc3ccc(O)cc3)C2)C1 (stereo not drawn)	-21.0%
CC(=O)N1CCCN(CC[C@H]2CN(S(=O)(=O)c3ccccc3)CC[C@H]2CC(=O)O)CC1	-7.9%
CCc1nc2c(c(-c3ccc(O)cc3)n1)CN(Cc1ccnn1C)CC2	4.7%
O=C(Nc1ccccc1F)C(Cc1ccccc1)n1cccc1 (stereo not drawn)	4.7%
COc1cc(Cl)c(C)cc1NC(=O)Cn1cc(S(=O)(=O)N2CCN(c3ccccc3F)CC2)c2ccccc2c1=O	11.2µM*
O=C(C1CC1)N1CC2(CCCN2Cc2cccnc2)Cc2ccccc21 (stereo not drawn)	10µM*
O=C(Nc1sc2c(c1C(=O)Nc1ccc(Cl)cc1)CCCC2)c1cccs1	4.6%
SMILES	Pf Dd2 growth
CC1(C)CNC(=O)c2nc(C3(CN4CCCC4)CC3)[nH]c2C1	-2.2%
COc1ccc(CNC(=O)CC[C@H]2CNC(=O)[C@@H]3[C@@H](CCN3Cc3ccc(F)cc3)N2C)cc1	1.1%
CCn1nccc1C(=O)N1CCCCCCNC(=O)[C@@H]2CCC[C@@H]21	8.0%
COc1cccc(CNC(=O)c2ccc3c(c2)N(Cc2ccc(F)cc2Cl)C(=O)c2ccccc2S3)c1	11.2µM*
COC[C@@H]1CN(C(=O)Cn2ccc(C)n2)C[C@H]1c1ccccn1	8.7%
CC(C)Oc1ccc(CN2C(=O)C3(CCOCC3)CC2c2nnnn2C(C)(C)C)cc1 (stereo not drawn)	-16.5%
CCN(CC)Cc1cnc2c(C(=O)NCCc3ncc[nH]3)cnn2c1	5.9%
C#CCN(C)Cc1nc(C2(O)CCN(C(=O)c3cccc(F)c3)CC2)cs1	-20.2%[44.1 µM]
COc1ccccc1-c1nnc([C@H]2CCN(Cc3cccnc3)C2)o1	12.6µM*
NCCC1CCN(C(=O)Nc2ccccc2F)CC1	-19.1%
O=C(c1ccccc1F)N1CCCC(CO)(Cc2ccccc2F)C1 (stereo not drawn)	-8.5%
CCS(=O)(=O)N1C[C@@H](C(=O)N2CCCCCC2)[C@H](c2ccncc2)C1	18.5%
CCCN1CCC2(CCN([S+](=O)([O-])c3cccc(C(F)(F)F)c3)CC2)Oc2ccccc21	-25.0%
C[C@]1(O)CCN(C(=O)c2ccc(N3CCOCC3)cc2)C[C@@H]1O	-6.5%
Cc1ccc2cc(CCC(=O)NCCCN(C)C)c(=O)[nH]c2c1	84.9%
O=C(Nc1ccc(Cl)nc1)c1cnn2ncccc12	12.0%[44.1 µM]
COc1ccc(OCC2(C)COc3ccc(C(=O)NCc4cccc(F)c4)cc3N2)cc1 (stereo not drawn)	-7.1%[44.1 µM]
O=C1CCCCC(Cc2cccnc2)(C(=O)NCC2CC2)N1 (stereo not drawn)	-12.4%
Cc1cc(C(=O)N2CCCC(n3c(C)cnc3C3CC3)C2)n(C)n1 (stereo not drawn)	-16.4%
COc1ccccc1N1CCN(CC(O)COc2ccc(C)cc2C(C)(C)C)CC1 (stereo not drawn)	8.91µM*
C#CCN(C)Cc1nc(C2(O)CCN(C3CCC3)CC2)cs1	10µM*
COC(=O)c1cn([C@H]2CO[C@H]3[C@@H]2OC[C@@H]3NC(=O)NC2CCCCC2)nn1	6.2%[44.1 µM]
Cc1cnc(-c2cccnc2)n1CC1CCN(C(=O)C2CCC2)CC1	-1.8%
COCCC1(CO)CCCN(C(=O)CCc2c(C)noc2C)C1 (stereo not drawn)	-4.9%
CCOc1ccc(S(=O)(=O)c2cn(C)c3ccccc3c2=O)cc1	-0.2%
SMILES	Pf Dd2 growth
O=C(CCCc1c[nH]c2ccccc12)N[C@@H]1CCOC[C@H]1OCC1CC1	-0.8%
CC(C)n1ccnc1CN1CCC2(CCCO2)CCC1=O (stereo not drawn)	4.6%
CCCN1CCN(C(=O)c2cc(CN(C)Cc3ccccc3)on2)CC1	-14.1%
O=C(N[C@@H]1CN(C(=O)Nc2cccc(C(F)(F)F)c2)CCC[C@H]1O)c1ccc(OCc2ccccc2)cc1	7.08µM*
O=C1CCN(S(=O)(=O)c2ccccc2)CCCN(C(=O)C2CCOCC2)CCN1	0.4%
CCc1ccccc1Nc1nn2c(=O)c3ccc(C(=O)NC(C)C)cc3nc2s1	-19.9%
COc1ccc(NC(=O)Cn2c(SCc3cc(C)ccc3C)nc3ccncc32)c(OC)c1OC	-16.8%
COc1cccc(C(=O)c2sc(Nc3ccc(F)c(Cl)c3)nc2N)c1	i
Cc1ccc(CN2CCc3oc(C)c(C(=O)N4CCC(C(N)=O)CC4)c3C2)cc1	-19.9%
C#CCN(C)Cc1nc(C2(O)CCN(C)CC2)cs1	1.5%[44.1 µM]
Cc1ccc(C(=O)/C=C/c2cn(CC(O)CN3CCCCCC3)c3ccccc23)cc1 (stereo not drawn)	12.6µM*
COc1cc(C)c(CN2CCC3(CC2)[C@H](O)C[C@@H]3OCCN)cc1C	3.9%
CC(=O)N1CCCc2cc(S(=O)(=O)N3CCC(C(=O)Nc4c(C)cccc4C)CC3)ccc21	-8.9%
CN(C)C[C@H]1O[C@@H]2C[C@@H](CC(=O)N3CCOCC3)O[C@@H]2[C@@H]1O	7.8%[44.1 µM]
CC(C)Nc1ncnc2c1CN(C1CCCNC1)C(=O)CN2C (stereo not drawn)	-6.3%
Cc1ccc(C2C=C(c3ccc(F)cc3)Nc3nc(CCCO)nn32)cc1 (stereo not drawn)	8.91µM*
